From PubChem BioAssay (EPA / NIEHS)
Several values for one entry are separate records, joined by “and”; a condition that tells them apart may be missing. Equal entries are not always repeated. Results filed as inconclusive are left out. Some compounds were tested as several samples or in several runs, with calls that do not always agree. Activity calls are given as the source filed them. How the source made its calls, unless noted: active means hit-call score of the fitted dose curve at least 0.9, where 1 is the maximum; inactive means score below 0.9. Peptide text beside a SMILES is read from it.

Tests used:
[1] = read-out: Collagen III, COL3A1 (gene 1281); experiment: BSK_MyoF_CollagenIII: BioMAP Diversity Plus: MyoF Assay for Collagen III Biomarker Activity (AID 2284239); settings: primary human lung fibroblasts
Summary of the method: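 Compounds are added to primary human lung fibroblasts and left for 24 hours. Collagen III is then quantified by ELISA. Analysis takes DMSO as baseline and fits increases in signal.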

[2] = read-out: Actin alpha 1 (ACTA1), ACTA1 (gene 58); experiment: BSK_MyoF_ACTA1: BioMAP Diversity Plus: MyoF Assay for Actin alpha 1 (ACTA1) Biomarker Activity (AID 2284244); settings: primary human lung fibroblasts
Summary of the method: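 Lung fibroblasts, human primary, 24 h compound exposure → a-SMA ELISA. Positive-direction fit vs DMSO control.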

[3] = read-out: Interleukin 2 (IL2), IL2 (gene 3558); experiment: BSK_BT_xIL2: BioMAP Diversity Plus: BT Assay for Interleukin 2 (IL2) Biomarker Activity (AID 2284245); settings: primary human B cells with PBMC
Summary of the method: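 B cell + PBMC co-culture (human primary), compound added, 24 h incubation; secreted IL-2 measured multiplexed on Luminex xMAP; gain-of-signal fit vs DMSO.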

[4] = read-out: Basic fibroblast growth factor (bFGF), FGF2 (gene 2247); experiment: BSK_MyoF_bFGF: BioMAP Diversity Plus: MyoF Assay for Basic fibroblast growth factor (bFGF) Biomarker Activity (AID 2284246); settings: primary human lung fibroblasts
Summary of the method: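 ELISA-measured bFGF level serves as the read-out, taken 24 h after chemical dosing of human lung fibroblasts. Values represent signal gain over the DMSO negative control.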

[5] = read-out: Collagen IV, COL4A1 (gene 1282); experiment: BSK_MyoF_CollagenIV: BioMAP Diversity Plus: MyoF Assay for Collagen IV Biomarker Activity (AID 2284247); settings: primary human lung fibroblasts
Summary of the method: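 Steps: dose human lung fibroblasts; culture 24 h; quantify Collagen IV by ELISA; fit increase versus DMSO control. Parallel SRB total-protein staining (0.1% SRB after 10% TCA fixation, 560 nm) tracks overt cytotoxicity.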

[6] = read-out: Plasminogen activator inhibitor-1 (PAI1), SERPINE1 (gene 5054); experiment: BSK_MyoF_PAI1: BioMAP Diversity Plus: MyoF Assay for Plasminogen activator inhibitor-1 (PAI1) Biomarker Activity (AID 2284256); settings: primary human lung fibroblasts
Summary of the method: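 Activity reflects increased PAI-1, determined by ELISA and compared with DMSO, in human lung fibroblasts treated for 24 h.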

[7] = CCTE_Mundy_HCI_hNP1_Casp3_7: CCTE's Caspase-Glo 3/7 Assay in human neuroprogenitor cells for Apoptosis, Mundy Lab (AID 2284240)
Summary of the method: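 Apoptosis is scored by activated caspase-3/7 luminescence in WA09-derived neural progenitor cells, measured 26.5 h after chemical dosing. Values represent gain of signal relative to DMSO vehicle.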

[8] = CCTE_Mundy_HCI_hNP1_CellTiter: CCTE's Cell Titer-Glo 2 Assay in human neuroprogenitor cells for Viability, Mundy Lab (AID 2284241; active means hit-call score of the fitted dose curve at least 0.9, where 1 is the maximum)
Summary of the method: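 Human neural progenitor cells (hNP1, WA09-derived) were plated on poly-L-ornithine/laminin and grown 40 to 44 hours at 37 °C, 5% CO2 before chemical addition. Twenty-four hours later, ATP was measured by CellTiter-Glo luminescence; loss of signal versus DMSO indicates reduced viability.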

[9] = read-out: Monokine induced gamma interferon (MIG), CXCL9 (gene 4283); experiment: BSK_KF3CT_MIG: BioMAP Diversity Plus: KF3CT Assay for Monokine induced gamma interferon (MIG) Biomarker Activity (AID 2284248); settings: primary human keratinocytes with fibroblasts
Summary of the method: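 The assay uses a co-culture of human keratinocytes and foreskin fibroblasts. Measurement occurs 24 hours after dosing, with MIG detected by ELISA and the DMSO control as baseline.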

[10] = read-out: Vascular cell adhesion molecule 1 (VCAM1), VCAM1 (gene 7412); experiment: BSK_BF4T_VCAM1: BioMAP Diversity Plus: BF4T Assay for Vascular cell adhesion molecule 1 (VCAM1) Biomarker Activity (AID 2284249); settings: primary human bronchial epithelial cells with fibroblasts
Summary of the method: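 Human bronchial epithelial cell and dermal fibroblast co-culture exposed 24 h. VCAM-1 measured by ELISA; parallel SRB total-protein staining for cytotoxicity. Fitted in positive direction relative to DMSO.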

[11] = read-out: Collagen I, COL1A1 (gene 1277); experiment: BSK_hDFCGF_CollagenI: BioMAP Diversity Plus: hDFCGF Assay for Collagen I Biomarker Activity (AID 2284250); settings: primary human foreskin fibroblasts
Summary of the method: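 Human skin primary fibroblasts dosed with test chemical, harvested at 24 h, Collagen I quantified by ELISA; parallel SRB staining (0.1% SRB after 10% TCA fixation, 560 nm) tracked cytotoxicity.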

[12] = read-out: Interferon-inducible T-cell alpha chemoattractant (ITAC), CXCL11 (gene 6373); experiment: BSK_hDFCGF_ITAC: BioMAP Diversity Plus: hDFCGF Assay for Interferon-inducible T-cell alpha chemoattractant (ITAC) Biomarker Activity (AID 2284251); settings: primary human foreskin fibroblasts
Summary of the method: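 Fibroblasts (human foreskin, primary) are treated with chemical, cultured 24 h, then assayed for I-TAC by ELISA. Overt toxicity is checked in parallel cultures by sulforhodamine B staining of total protein at the same time point.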

[13] = read-out: Plasminogen activator inhibitor-1 (PAI1), SERPINE1 (gene 5054); experiment: BSK_KF3CT_PAI1: BioMAP Diversity Plus: KF3CT Assay for Plasminogen activator inhibitor-1 (PAI1) Biomarker Activity (AID 2284252); settings: primary human keratinocytes with fibroblasts
Summary of the method: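 ELISA read-out of PAI-1 taken 24 h after chemical treatment of a human skin primary co-culture of keratinocytes and foreskin fibroblasts. Increases over DMSO-treated wells defined activity.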

[14] = read-out: Monocyte Chemoattractant Protein-1 (MCP1), CCL2 (gene 6347); experiment: BSK_IMphg_MCP1: BioMAP Diversity Plus: IMphg Assay for Monocyte Chemoattractant Protein-1 (MCP1) Biomarker Activity (AID 2284253); settings: primary human endothelial cells with macrophages
Summary of the method: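 Human venular endothelial cells co-cultured with macrophages; MCP-1 measured by ELISA 24 hours post-dose and fitted against DMSO. Cytotoxicity monitored by SRB total-protein staining in parallel cultures.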

[15] = read-out: Interleukin-8 (IL8), CXCL8 (gene 3576); experiment: BSK_KF3CT_IL8: BioMAP Diversity Plus: KF3CT Assay for Interleukin-8 (IL8) Biomarker Activity (AID 2284254); settings: primary human keratinocytes with fibroblasts
Summary of the method: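 ELISA detection of IL-8 from a human skin co-culture, keratinocytes with foreskin fibroblasts, at 24 h following chemical exposure, with gain of signal scored against DMSO controls.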

[16] = read-out: Macrophage Inflammatory Protein-1 Alpha (MIP1a), CCL3 (gene 6348); experiment: BSK_IMphg_MIP1a: BioMAP Diversity Plus: IMphg Assay for Macrophage Inflammatory Protein-1 Alpha (MIP1a) Biomarker Activity (AID 2284255); settings: primary human endothelial cells with macrophages
Summary of the method: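 Co-culture of human venular endothelial cells and macrophages exposed to compounds for 24 h; MIP-1a measured by ELISA relative to DMSO. Cytotoxicity assessed in parallel cultures by sulforhodamine B total-protein staining at 560 nm.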

CD69, CD69 (gene 969) = experiment: BSK_IMphg_CD69: BioMAP Diversity Plus: IMphg Assay for CD69 Biomarker Activity (AID 2284257); settings: primary human endothelial cells with macrophages
Summary of the method: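 Human venular endothelial cells co-cultured with macrophages; CD69 quantified by ELISA 24 h after compound addition. Activity fitted in the positive direction relative to DMSO baseline; cytotoxicity tracked in parallel cultures via SRB total-protein staining.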

[17] = read-out: Eotaxin 3, CCL26 (gene 10344); experiment: BSK_BF4T_Eotaxin3: BioMAP Diversity Plus: BF4T Assay for Eotaxin 3 Biomarker Activity (AID 2284258); settings: primary human bronchial epithelial cells with fibroblasts
Summary of the method: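 Co-culture of human bronchial epithelial cells and dermal fibroblasts, exposed to chemicals for 24 h versus DMSO. Eotaxin-3 quantified by ELISA; cytotoxicity checked in parallel cultures by sulforhodamine B total-protein staining.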

[18] = CCTE_Mundy_HCI_Cortical_Synap_Neur_Matur_NeuronCount: CCTE's Synaptogenesis and Neurite Maturation Assay in rat cortical cells for Neuron Count, Mundy Lab (AID 2284242; active means hit-call score of the fitted dose curve at least 0.9, where 1 is the maximum)
Summary of the method: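 Neuron number was scored by automated high-content imaging of Hoechst- and MAP2-labelled rat primary cortical cells. Glial growth was arrested with AraC at DIV 5, compounds were applied from DIV 7, and cultures ended at DIV 12.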

Measured: AC50

CCCCCCC=O
inactive: [1] | [2] | [3] | [4] | [5] | [6]

O=C(O)C(F)(F)C(F)(F)C(F)(F)C(F)(F)C(=O)O
not listed: [18]
inactive: all other assays above

CCOC(=O)C1=NOC(c2ccccc2)(c2ccccc2)C1
inactive: [1] | [2] | [3] | [4] | [5] | [6]

COC(OC)(C(=O)c1ccccc1)c1ccccc1
inactive: [1] | [2] | [3] | [4] | [5] | [6]

Nc1nc(N)nc(-c2ccccc2)n1
inactive: [9] | [11] | [12] | [13] | [15]

CCCCCCOC(=O)CCCCC(=O)OCCCCCC
inactive: [1] | [2] | [3] | [4] | [5] | [6]

C=CCCCCCCCCC=O
inactive: [1] | [2] | [3] | [4] | [5] | [6]

CC(c1cc(C(C)(C)C)cc(C(C)(C)C)c1O)c1cc(C(C)(C)C)cc(C(C)(C)C)c1O
inactive: [1] | [2] | [4] | [5] | [6]
active: [3] 20 µM

Cc1c(C(=O)c2c[nH]n(C)c2=O)ccc(S(C)(=O)=O)c1C1=NOCC1
inactive: [7] | [8]

C=C(C)C(=O)OCCCCCCCCCCCC
inactive: [1] | [2] | [3] | [4] | [5] | [6]

CC(CCC(=O)O)(c1ccc(O)cc1)c1ccc(O)cc1
inactive: [9] | [11] | [12] | [13] | [15]

CC/C=C\CCOC(=O)c1ccccc1O
active: [1] 36.1 µM | [2] 30.7 µM | [4] 31.3 µM | [5] 33.2 µM | [6] 31.3 µM
inactive: [3]

CCCCNS(=O)(=O)c1ccccc1
inactive: [7] | [8] | [18]

C=CC(=O)OCCCCCCCC(C)C
inactive: [1] | [2] | [3] | [4] | [5] | [6]

CCOC(=O)/C=C\C(=O)OCC
inactive: [1] | [2] | [3] | [4] | [5] | [6]

COc1ccc(C(=O)c2ccccc2)c(O)c1
inactive: [1] | [2] | [3] | [4] | [5] | [6]

CCCC(C)C(=O)OCC (stereo not drawn)
inactive: [9] | [11] | [12] | [13] | [15]

Cc1c(O)cccc1O
inactive: [1] | [2] | [3] | [4] | [5] | [6]

Oc1ccccc1Cc1ccccc1O
inactive: [9] | [11] | [12] | [13] | [15]

Cc1noc(NS(=O)(=O)c2ccc(N)cc2)c1C
inactive: [7] | [8]

O=C(Oc1ccccc1)c1ccccc1C(=O)Oc1ccccc1
active: [2] 30.2 µM
inactive: [1] | [3] | [4] | [5] | [6]

c1ccc2sc(SSN3CCOCC3)nc2c1
active: [1] 28.4 µM | [2] 25.4 µM | [3] 28.1 µM | [4] 28.8 µM | [5] 14.9 µM | [6] 29.8 µM

O=C1CCCCCCCCCCC1
inactive: [1] | [2] | [3] | [4] | [5] | [6]

CCCCCCCCCCCC(=O)N(C)CC(=O)O
inactive: [9] | [11] | [12] | [13] | [15]

c1ccc(Nc2cccc3ccccc23)cc1
active: [9] 38.9 µM and 33.8 µM | [11] 14.3 µM | [12] 30.1 µM and 30.3 µM | [13] 27.4 µM and 26.5 µM | [15] 31.6 µM and 29.4 µM
inactive: [11]

C=CC(=O)NC(C)(C)C
inactive: [1] | [2] | [3] | [4] | [5] | [6]

COC(=O)[C@H](Cc1ccccc1)NC(=O)[C@@H](N)CC(=O)O (H-Asp-Phe-OMe)
inactive: [7] | [8]

CCN1CN(CC)CN(CC)C1
inactive: [1] | [2] | [3] | [4] | [5] | [6]

CC(C)C(=O)OCCc1ccccc1
inactive: [9] | [11] | [12] | [13] | [15]

Oc1ccc(/C=C/c2cc(O)cc(O)c2)cc1
inactive: [1] | [2] | [3] | [4] | [5] | [6]

CCCCC1C(=O)N(c2ccccc2)N(c2ccccc2)C1=O
inactive: [1] | [2] | [4] | [5] | [6]

CC=C(C)C(C)=O
inactive: [1] | [2] | [3] | [4] | [5] | [6]

CCCCCCCCC(CO)CCCCCC (stereo not drawn)
inactive: [1] | [2] | [3] | [4] | [5] | [6]
